Screening data (PubChem BioAssay)
Only a selection was taken, and hits are over-represented in it overall.
Pf Dd2 inh: qHTS Primary assay for Inhibitors of Plasmodium falciparum Dd2 growth in vitro; Potency, µM (series often up to 28.9 µM), without a hit: at the highest dose activity, negative = inhibition, most hits filed as inhibitors; actives 4.3% (n = 120,000); AID 1347417, 2020; P. falciparum Dd2 growth, SYBR Green, 72 h; active = well fitted inhibition curve with a large enough effect;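 note: plate controls were DMSO vehicle for no effect and reference drug for full effect; nearly all actives have a fitted effect of over 65% in size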
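Infected erythrocytes (Dd2, 0.3% parasitemia, 2.5% hematocrit final) are added to compound in RPMI-1640/Albumax II medium, grown 72 h at 37C in low oxygen, then lysed with saponin/Triton-X containing SYBR Green and read by fluorescence.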
* marks the source's active call; other numbers are inactive results; i = inactive; ! = not confirmed by another sample; [ ] = remark or other dose. Potency is the fitted concentration of half-maximal effect.

SMILES | Pf Dd2 inh
O=C1[C@@H]2C[C@@H](CN2CC2CC2)Oc2ccccc2N1Cc1ccc(OC(F)(F)F)cc1 | 4µM*
CN1CCCCCCN(C(=O)NCCc2ccccc2)[C@H]2CCC[C@H]2C1=O | -8%
Cc1cccc(S(=O)(=O)N2CCC(Oc3ncccc3C(=O)N3CCOCC3)C2)c1 (centres undefined) | 26%
Cc1cc(N2CCN(C(=O)C(c3ccc(F)cc3)N(C)C)CC2)cc(C)n1 (centres undefined) | -12%
COc1ccc(NC(=O)c2c(C)oc3ccc(O)c(CN4CCCCCC4)c23)cc1 | 2.8µM*
Cc1cccc(C)c1OCc1nc2c3c(-c4ccccc4)c(-c4ccccc4)oc3ncn2n1 | 23%
COCCn1cc(CN2CCN(Cc3cccc(F)c3)CC2)ccc1=O | i
Cc1ccccc1CN1CC[C@H](c2nc3ncccc3[nH]2)C1 | 32µM*
Cc1cccc(NC(=O)N2CCC(Oc3ccc(-c4noc(C)n4)cc3)C2)c1 (centres undefined) | 1%[5.79 µM]
COCc1noc([C@@H]2CN(S(=O)(=O)Cc3ccc(F)cc3)C[C@H]2C(N)=O)n1 | 9%
CCN1CCC2(CCC1=O)CN(Cc1cccc3cccnc13)CCN2C (centres undefined) | -24%
Cc1ccc(/C=C/c2onc(C)c2S(=O)(=O)N2CCC(C(=O)Nc3ccc(Br)c(C)c3)CC2)cc1 | 2%
COc1ccc(-c2cc(N3CCC(NC(=O)c4ccc(C)cc4)C3)n[nH]2)cc1 (centres undefined) | 11µM*
CN1C[C@@H]2CCCN3CCC[C@@H]([C@H]23)[C@H]1CCCC(=O)NCC1CC1 | -5%
Cn1c(C(=O)NCC2CC2)nc2nc(-c3ccccc3)c(Cl)cc21 | -13%[44.1 µM]
N[C@H](C(=O)N1CCC2(CC1)Nc1ccccc1NC2=O)c1ccccc1 | 0%
O=C(O)c1ccccc1C(=O)N[C@H]1CO[C@H]2[C@@H]1OC[C@@H]2n1nnnc1Oc1ccc(-n2ccnc2)cc1 | -4%
COc1ccc(NC(=O)N2CCCCC2c2nc(-c3cnccn3)n[nH]2)cc1 (centres undefined) | -11%
O=C1CC2CCCC(C1)N2C(=O)c1cncc(Br)c1 | 8%[44.1 µM]
CN(C)c1cccc(NC(=O)Cc2c[nH]c3ncc(-c4cccnc4)cc23)c1 | i
CC(C)N1CC2CCC(C1)N2Cc1cccc(Cl)c1 | -5%[44.1 µM]
C=CCNC(=O)CCc1c(C)nn(-c2ccccc2)c1Oc1ccccc1 | -22%
COc1cc(OC)c(NC(c2nnc(-c3ccccc3)o2)c2ccc(F)cc2Cl)cc1Cl (centres undefined) | 6.3µM*
CN(C)C1CCN(C(=O)C2(N(C)CCc3ccccc3)Cc3ccccc3C2)C1 (centres undefined) | 5µM*
COc1ccc(-c2cc(-c3cnn(C)c3)cn3cncc23)cn1 | 10µM*
SMILES | Pf Dd2 inh
Cn1c(CCC(=O)N2CC[C@H](O)C2)nc2cc(S(=O)(=O)N3CCCC3)ccc21 | 13%
Cc1ccc(CSc2nc3cc(C(=O)NC4CCCC4)ccc3c(=O)n2Cc2ccccc2)cc1 | 16%
Cc1ccc(C)c(Nc2nn3c(=O)c4ccc(C(=O)NC5CCCCC5)cc4nc3s2)c1 | -25%
O=C(CN1C(=O)CCC1=O)N1CCCCCCn2c(nnc2-c2ccc(F)cc2)CC1 | i
Cc1cccc(N2CCN(C(=O)c3ccc4c(c3)N(Cc3cccc(Cl)c3)C(=O)c3ccccc3S4=O)CC2)c1C (centres undefined) | -7%
N#Cc1ccc(CN2CCC(c3nc4ccncc4[nH]3)C2)cc1 (centres undefined) | 10µM*!
O=C(CN1CCN(c2nc3ncccc3o2)CC1)c1cccc(Cl)c1 | -7%
CC(=O)N1CCN(c2nc3c(s2)CC(C(=O)Nc2cccc(C(C)(C)C)c2)CC3)CC1 (centres undefined) | -13%
Cc1ccc(-c2cc(N3CCCN(C(=O)Cc4ccccc4Cl)CC3)n[nH]2)cc1C | i
CCCc1noc(-c2ccn3c(CNC(=O)c4ccc(F)cc4Cl)nnc3c2)n1 | 3.5µM*
O=C(c1ccc(Cl)cc1)N1CCC2(CC1)C(=O)NCN2c1ccccc1 | -23%
CCC1(C(=O)Nc2cccc(OC)c2)CCCCC(=O)N1 (centres undefined) | 14%
CN(C)c1ccc(-c2ccnc(N[C@H]3CO[C@H]4[C@@H]3OC[C@H]4OC(=O)NC3CCCCC3)n2)cc1 | i
CC1CCCCN1C(=O)CSc1nnc(-c2ccccc2Cl)o1 (centres undefined) | -18%
CCOC(=O)c1ccc(Nc2cc(-c3ccccc3)nc(C)n2)cc1 | -24%
CCOC(=O)c1cnc2cc(C(F)(F)F)ccc2c1Nc1cc(C)ccc1OC | 9%
COc1ccc(C2(C(=O)N3CCC(Cc4nc(-c5ccc(F)cc5)no4)CC3)CC2)cc1 | -15%
Cc1ccc(-c2nonc2NC(=O)c2ccc(F)cc2)cc1C | 32%
COc1cncc(Nc2ncc(-c3cccc(N(C)C)c3)c3c2OCC3)c1 | 7.1µM*
CCC1c2nccn2CCCN1C(=O)C1CCOCC1 (centres undefined) | -4%
O=C1NC(C(=O)NC2CCN(Cc3ccccc3)CC2)Cn2cccc21 (centres undefined) | -8%
